# Experiments:
# Assay in all cases: DAPPL (digital affinity profiling via proximity ligation, sequencing); 10 mM Tris-HCl pH 7.5, 50 mM NaCl, 1 mM DTT, 4% glycerol, room temperature, 30 min; GST-TFs on glutathione beads, 16-mer random dsDNA library, 0.1% formaldehyde crosslink after washing; high values mean tight binding
# Details in all cases: protein: recombinant; tags: N-terminal GST; dsDNA, one strand shown
# [1] = molecular target: T1, FLI1 (Homo sapiens, UniProt Q01543 1-452)
# T1 sequence: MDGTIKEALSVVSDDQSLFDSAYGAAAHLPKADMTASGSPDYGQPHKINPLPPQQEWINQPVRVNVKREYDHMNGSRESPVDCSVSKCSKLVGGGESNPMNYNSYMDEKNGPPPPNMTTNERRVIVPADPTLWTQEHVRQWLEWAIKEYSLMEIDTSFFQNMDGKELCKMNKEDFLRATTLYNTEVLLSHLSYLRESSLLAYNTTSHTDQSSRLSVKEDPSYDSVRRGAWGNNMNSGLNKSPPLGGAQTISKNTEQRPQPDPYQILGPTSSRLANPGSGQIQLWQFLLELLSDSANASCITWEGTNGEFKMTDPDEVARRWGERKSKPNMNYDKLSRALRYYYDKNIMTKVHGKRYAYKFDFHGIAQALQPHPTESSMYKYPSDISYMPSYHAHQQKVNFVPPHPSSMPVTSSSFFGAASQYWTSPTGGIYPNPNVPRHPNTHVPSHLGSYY
# How it was run: (§1)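 Yeast served to express human transcription factors as GST fusions, which were then captured on glutathione beads and labelled with DNA barcodes. Pooled with a tag-only sample, they were incubated with 200 nmole of a 16-mer random double-stranded DNA library for 30 min at room temperature in Tris/NaCl/DTT/glycerol buffer, washed, crosslinked with 0.1% formaldehyde, ligated by proximity, amplified by PCR and sequenced. Dividing each hexamer's read frequency for a factor by its frequency for the tag-only sample gives the binding signal.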
# [2] = molecular target: T2, ELK1 (Homo sapiens, UniProt P19419 1-428)
# T2 sequence: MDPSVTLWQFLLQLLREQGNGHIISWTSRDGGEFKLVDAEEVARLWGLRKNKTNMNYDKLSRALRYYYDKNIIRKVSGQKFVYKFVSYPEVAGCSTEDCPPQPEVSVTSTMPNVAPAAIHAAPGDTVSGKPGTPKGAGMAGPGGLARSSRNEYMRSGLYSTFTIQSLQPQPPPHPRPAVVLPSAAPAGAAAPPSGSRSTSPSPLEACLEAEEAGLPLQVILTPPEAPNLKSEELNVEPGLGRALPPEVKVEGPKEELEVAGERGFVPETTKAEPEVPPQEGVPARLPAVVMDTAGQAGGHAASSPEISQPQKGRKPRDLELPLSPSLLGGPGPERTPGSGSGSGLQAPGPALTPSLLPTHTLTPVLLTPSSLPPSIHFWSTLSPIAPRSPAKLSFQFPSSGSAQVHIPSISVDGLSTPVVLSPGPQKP
# How it was run: as §1
# [3] = molecular target: T3, GABPA (Homo sapiens, UniProt Q06546 1-454)
# T3 sequence: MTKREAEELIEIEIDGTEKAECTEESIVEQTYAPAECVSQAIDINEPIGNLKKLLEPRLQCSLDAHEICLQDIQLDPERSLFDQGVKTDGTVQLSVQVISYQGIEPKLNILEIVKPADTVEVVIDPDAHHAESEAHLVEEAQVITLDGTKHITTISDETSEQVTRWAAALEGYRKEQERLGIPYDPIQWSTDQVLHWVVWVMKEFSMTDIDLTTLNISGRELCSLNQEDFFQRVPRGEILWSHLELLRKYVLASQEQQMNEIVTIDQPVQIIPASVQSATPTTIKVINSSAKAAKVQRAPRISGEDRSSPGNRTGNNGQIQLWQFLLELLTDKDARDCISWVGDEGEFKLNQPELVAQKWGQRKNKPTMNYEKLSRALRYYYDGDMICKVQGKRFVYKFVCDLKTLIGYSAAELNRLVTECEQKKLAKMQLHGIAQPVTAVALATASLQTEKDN
# How it was run: as §1
# [4] = molecular target: ELF1 (Homo sapiens, UniProt P32519 1-619)
# Chain of ELF1 (P32519 whole entry): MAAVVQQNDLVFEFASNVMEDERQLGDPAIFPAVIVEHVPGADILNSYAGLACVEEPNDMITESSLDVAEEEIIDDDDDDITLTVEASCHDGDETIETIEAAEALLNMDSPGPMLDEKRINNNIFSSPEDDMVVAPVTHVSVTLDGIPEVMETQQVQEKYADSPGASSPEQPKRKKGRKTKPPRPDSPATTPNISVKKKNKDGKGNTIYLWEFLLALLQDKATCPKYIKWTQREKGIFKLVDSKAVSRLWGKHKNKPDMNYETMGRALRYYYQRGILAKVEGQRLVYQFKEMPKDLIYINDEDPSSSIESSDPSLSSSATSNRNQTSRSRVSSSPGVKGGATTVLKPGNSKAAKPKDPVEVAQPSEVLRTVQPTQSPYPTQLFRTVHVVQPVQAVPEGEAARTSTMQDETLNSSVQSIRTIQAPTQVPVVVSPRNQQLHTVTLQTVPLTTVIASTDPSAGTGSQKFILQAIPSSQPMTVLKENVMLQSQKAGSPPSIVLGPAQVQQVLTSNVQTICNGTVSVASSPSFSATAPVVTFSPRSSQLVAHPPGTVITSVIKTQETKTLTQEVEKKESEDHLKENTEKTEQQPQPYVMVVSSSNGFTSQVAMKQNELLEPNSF
# How it was run: as §1
# [5] = molecular target: T4, EHF (Homo sapiens, UniProt Q9NZC4 1-300)
# T4 sequence: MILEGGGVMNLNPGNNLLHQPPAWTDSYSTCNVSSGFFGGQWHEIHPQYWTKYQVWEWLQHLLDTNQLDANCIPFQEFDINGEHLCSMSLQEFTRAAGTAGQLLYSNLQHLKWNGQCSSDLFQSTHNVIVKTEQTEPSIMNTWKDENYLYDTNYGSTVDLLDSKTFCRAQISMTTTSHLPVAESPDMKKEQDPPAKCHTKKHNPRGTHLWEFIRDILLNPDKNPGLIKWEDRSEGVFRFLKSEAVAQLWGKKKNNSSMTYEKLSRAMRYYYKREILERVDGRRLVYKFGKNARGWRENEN
# How it was run: as §1
# [6] = molecular target: SPIB (Homo sapiens, UniProt Q01892 1-262)
# Chain of SPIB (Q01892 whole entry): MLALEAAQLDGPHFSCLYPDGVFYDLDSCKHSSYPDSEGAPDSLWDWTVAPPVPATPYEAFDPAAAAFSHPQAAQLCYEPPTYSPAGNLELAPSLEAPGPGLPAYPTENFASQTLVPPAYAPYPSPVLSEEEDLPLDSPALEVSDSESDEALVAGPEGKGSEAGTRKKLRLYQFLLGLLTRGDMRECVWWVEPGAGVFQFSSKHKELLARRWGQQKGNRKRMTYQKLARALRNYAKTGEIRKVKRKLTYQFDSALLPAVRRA
# How it was run: as §1
# [7] = molecular target: T5, ELK3 (Homo sapiens, UniProt P41970 1-407)
# T5 sequence: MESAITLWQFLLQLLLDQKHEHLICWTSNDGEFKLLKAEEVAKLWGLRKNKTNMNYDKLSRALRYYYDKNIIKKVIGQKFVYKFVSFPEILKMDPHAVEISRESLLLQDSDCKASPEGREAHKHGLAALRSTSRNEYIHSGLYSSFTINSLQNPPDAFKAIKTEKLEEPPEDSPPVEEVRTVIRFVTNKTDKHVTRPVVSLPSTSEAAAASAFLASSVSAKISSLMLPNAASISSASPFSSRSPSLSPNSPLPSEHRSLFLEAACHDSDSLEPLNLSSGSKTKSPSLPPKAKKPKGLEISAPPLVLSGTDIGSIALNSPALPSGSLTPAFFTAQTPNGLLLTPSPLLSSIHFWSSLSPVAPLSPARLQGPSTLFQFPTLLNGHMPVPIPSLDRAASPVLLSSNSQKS
# How it was run: as §1
# [8] = molecular target: T6, SPIC (Homo sapiens, UniProt Q8N5J4 1-248)
# T6 sequence: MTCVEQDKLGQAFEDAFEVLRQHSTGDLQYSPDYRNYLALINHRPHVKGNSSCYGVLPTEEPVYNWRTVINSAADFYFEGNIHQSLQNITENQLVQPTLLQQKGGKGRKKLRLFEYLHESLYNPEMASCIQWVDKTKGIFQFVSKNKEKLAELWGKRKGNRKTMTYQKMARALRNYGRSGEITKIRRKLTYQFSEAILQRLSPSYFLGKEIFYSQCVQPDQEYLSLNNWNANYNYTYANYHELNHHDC
# How it was run: as §1
# [9] = molecular target: ELF4 (Homo sapiens, UniProt Q99607 1-663)
# Chain of ELF4 (Q99607 whole entry): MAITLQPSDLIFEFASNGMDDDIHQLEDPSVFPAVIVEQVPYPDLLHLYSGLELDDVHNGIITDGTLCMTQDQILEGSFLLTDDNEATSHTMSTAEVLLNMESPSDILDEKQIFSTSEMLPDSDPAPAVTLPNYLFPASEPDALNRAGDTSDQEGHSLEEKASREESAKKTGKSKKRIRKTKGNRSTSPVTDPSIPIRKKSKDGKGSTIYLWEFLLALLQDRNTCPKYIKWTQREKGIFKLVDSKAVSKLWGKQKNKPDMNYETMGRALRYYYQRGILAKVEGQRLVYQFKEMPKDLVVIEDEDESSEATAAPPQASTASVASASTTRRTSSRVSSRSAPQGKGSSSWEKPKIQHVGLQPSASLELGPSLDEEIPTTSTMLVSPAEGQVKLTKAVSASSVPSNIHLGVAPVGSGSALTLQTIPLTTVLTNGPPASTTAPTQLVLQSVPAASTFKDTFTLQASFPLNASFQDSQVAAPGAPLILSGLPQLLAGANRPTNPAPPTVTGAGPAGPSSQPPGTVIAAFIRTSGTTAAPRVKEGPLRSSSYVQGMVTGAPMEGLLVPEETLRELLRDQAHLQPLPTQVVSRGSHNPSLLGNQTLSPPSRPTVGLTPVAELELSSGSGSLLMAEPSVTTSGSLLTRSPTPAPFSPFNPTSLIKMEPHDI
# How it was run: as §1
# [10] = molecular target: T7, ETV2 (Homo sapiens, UniProt O00321 1-342)
# T7 sequence: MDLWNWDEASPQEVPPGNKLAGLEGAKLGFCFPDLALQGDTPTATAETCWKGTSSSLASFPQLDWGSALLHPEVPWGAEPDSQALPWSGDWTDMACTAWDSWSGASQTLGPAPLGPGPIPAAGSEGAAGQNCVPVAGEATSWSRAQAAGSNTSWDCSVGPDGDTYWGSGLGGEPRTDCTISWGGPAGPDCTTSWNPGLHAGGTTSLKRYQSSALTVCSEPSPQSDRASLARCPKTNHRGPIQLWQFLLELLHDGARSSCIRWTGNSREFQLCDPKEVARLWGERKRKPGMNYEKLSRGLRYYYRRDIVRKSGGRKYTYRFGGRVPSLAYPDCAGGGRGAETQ
# How it was run: as §1
# [11] = molecular target: T8, ERF (Homo sapiens, UniProt P50548 1-548)
# T8 sequence: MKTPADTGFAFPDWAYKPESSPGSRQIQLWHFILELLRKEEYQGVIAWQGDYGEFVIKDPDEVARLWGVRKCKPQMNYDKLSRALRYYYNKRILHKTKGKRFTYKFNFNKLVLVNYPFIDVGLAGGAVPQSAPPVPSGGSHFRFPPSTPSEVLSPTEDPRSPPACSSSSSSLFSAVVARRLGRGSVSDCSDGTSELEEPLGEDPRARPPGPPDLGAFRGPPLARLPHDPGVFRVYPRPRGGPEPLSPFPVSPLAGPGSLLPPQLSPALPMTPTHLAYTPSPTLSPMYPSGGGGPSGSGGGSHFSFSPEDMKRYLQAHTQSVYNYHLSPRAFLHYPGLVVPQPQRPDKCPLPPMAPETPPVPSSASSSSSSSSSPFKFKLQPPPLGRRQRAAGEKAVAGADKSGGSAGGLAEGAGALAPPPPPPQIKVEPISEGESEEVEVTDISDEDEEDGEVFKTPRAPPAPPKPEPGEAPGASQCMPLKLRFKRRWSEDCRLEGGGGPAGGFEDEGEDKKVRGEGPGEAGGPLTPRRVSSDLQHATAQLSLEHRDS
# How it was run: as §1
# [12] = molecular target: T9, ETV7 (Homo sapiens, UniProt Q9Y603 1-341)
# T9 sequence: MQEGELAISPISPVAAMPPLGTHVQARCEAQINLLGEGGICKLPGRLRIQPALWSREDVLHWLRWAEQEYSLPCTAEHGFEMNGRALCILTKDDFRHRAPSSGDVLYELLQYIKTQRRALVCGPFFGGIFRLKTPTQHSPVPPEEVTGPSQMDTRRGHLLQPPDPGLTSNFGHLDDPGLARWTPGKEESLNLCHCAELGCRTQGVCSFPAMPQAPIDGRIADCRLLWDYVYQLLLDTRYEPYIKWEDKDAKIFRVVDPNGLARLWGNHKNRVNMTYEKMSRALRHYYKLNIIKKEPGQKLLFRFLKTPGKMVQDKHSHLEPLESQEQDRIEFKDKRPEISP
# How it was run: as §1
# [13] = molecular target: T10, ETV3 (Homo sapiens, UniProt P41162-2 1-143)
# T10 sequence: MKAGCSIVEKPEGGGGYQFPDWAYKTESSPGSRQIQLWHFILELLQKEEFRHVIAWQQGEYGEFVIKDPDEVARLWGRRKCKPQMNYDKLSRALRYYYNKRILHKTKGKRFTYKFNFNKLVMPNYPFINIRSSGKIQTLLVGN
# How it was run: as §1
# [14] = molecular target: ETV6 (Homo sapiens, UniProt P41212 1-452)
# Chain of ETV6 (P41212 whole entry): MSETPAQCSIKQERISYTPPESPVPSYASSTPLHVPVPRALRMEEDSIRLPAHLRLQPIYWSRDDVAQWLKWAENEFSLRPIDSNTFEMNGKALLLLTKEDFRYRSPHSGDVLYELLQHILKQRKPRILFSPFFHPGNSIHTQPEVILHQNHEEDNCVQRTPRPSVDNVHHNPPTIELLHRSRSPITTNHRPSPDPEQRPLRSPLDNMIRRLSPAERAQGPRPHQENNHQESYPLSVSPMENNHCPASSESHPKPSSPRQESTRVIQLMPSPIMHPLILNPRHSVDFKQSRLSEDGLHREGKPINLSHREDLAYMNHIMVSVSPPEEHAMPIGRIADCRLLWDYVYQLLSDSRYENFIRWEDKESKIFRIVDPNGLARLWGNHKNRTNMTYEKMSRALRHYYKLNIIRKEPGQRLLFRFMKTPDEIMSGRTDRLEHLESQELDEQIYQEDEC
# How it was run: as §1
# [15] = molecular target: T11, ELK4 (Homo sapiens, UniProt P28324-2 1-405)
# T11 sequence: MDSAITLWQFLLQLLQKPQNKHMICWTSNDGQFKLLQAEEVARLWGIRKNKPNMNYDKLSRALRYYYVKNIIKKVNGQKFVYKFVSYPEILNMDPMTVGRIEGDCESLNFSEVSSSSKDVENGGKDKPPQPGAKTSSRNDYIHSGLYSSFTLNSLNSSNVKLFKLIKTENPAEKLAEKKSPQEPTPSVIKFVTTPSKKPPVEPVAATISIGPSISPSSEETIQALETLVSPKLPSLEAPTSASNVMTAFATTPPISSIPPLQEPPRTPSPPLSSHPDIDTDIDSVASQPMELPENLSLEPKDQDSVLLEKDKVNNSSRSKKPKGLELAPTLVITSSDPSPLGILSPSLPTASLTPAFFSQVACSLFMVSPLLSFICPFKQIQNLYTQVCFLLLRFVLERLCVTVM
# How it was run: as §1
Sequence,binding signal [1],binding signal [2],binding signal [3],binding signal [4],binding signal [5],binding signal [6],binding signal [7],binding signal [8],binding signal [9],binding signal [10],binding signal [11],binding signal [12],binding signal [13],binding signal [14],binding signal [15]
TTAAGA,"1.05 fold enrichment (6-mer frequency, TF over GST control)","1.05 fold enrichment (6-mer frequency, TF over GST control)","1.09 fold enrichment (6-mer frequency, TF over GST control)","1.05 fold enrichment (6-mer frequency, TF over GST control)","1.05 fold enrichment (6-mer frequency, TF over GST control)","1.07 fold enrichment (6-mer frequency, TF over GST control)","1.02 fold enrichment (6-mer frequency, TF over GST control)","1.12 fold enrichment (6-mer frequency, TF over GST control)","1.05 fold enrichment (6-mer frequency, TF over GST control)","1.15 fold enrichment (6-mer frequency, TF over GST control)","1.08 fold enrichment (6-mer frequency, TF over GST control)","1.13 fold enrichment (6-mer frequency, TF over GST control)","1.05 fold enrichment (6-mer frequency, TF over GST control)","1.05 fold enrichment (6-mer frequency, TF over GST control)",
TGAAGA,"1 fold enrichment (6-mer frequency, TF over GST control)",,,,,,"1.03 fold enrichment (6-mer frequency, TF over GST control)","1.01 fold enrichment (6-mer frequency, TF over GST control)","1.01 fold enrichment (6-mer frequency, TF over GST control)",,"1.09 fold enrichment (6-mer frequency, TF over GST control)","1.04 fold enrichment (6-mer frequency, TF over GST control)",,,"1.02 fold enrichment (6-mer frequency, TF over GST control)"

# From paper PMC7862700, “An all-to-all approach to the identification of sequence-specific readers for epigenetic DNA modifications on cytosine”
